Reference: PubChem BioAssay (NCATS)
Inconclusive results are not listed. The source made the active and inactive calls. Unless noted, calls come from the whole dose curve; as a rule, active = well fitted cell-killing curve with a large enough effect; inconclusive = small, poorly fitted or top-dose-only effect, or effect the other way; inactive = no such curve, though single readings can be large or run the other way.

Tests used:
[1] = Quantitative High-Throughput drug screen in 47 multiple myeloma cell lines against the NCATS MIPE library collection: XG1_PLB cell viability assay (AID 1919866); note: nearly all actives have a fitted effect of over 35% in size
Method in brief: (§1)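 qHTS format: cells plated (500/well), pin-dosed with MIPE 4.0 compounds, kept 48 h at 37 °C. Readout was CellTiter-Glo luminescence, median RLU.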

[2] = Quantitative High-Throughput drug screen in 47 multiple myeloma cell lines against the NCATS MIPE library collection: VP6_DJ cell viability assay (AID 1919867); note: nearly all actives have a fitted effect of over 40% in size
Method in brief: as §1

[3] = Quantitative High-Throughput drug screen in 47 multiple myeloma cell lines against the NCATS MIPE library collection: UTMC2_PLB cell viability assay (AID 1919868); conditions: CellTiter-Glo ATP luminescence, 48 h; viability (% of DMSO control): at 45.8 µM (top of the series) unless noted; note: nearly all actives have a fitted effect of over 55% in size
Method in brief: as §1

[4] = Quantitative High-Throughput drug screen in 47 multiple myeloma cell lines against the NCATS MIPE library collection: PE2_PLB cell viability assay (AID 1919869); note: nearly all actives have a fitted effect of over 35% in size
Method in brief: as §1

[5] = Quantitative High-Throughput drug screen in 47 multiple myeloma cell lines against the NCATS MIPE library collection: PCM6_Riken cell viability assay (AID 1919870); note: nearly all actives have a fitted effect of over 30% in size
Method in brief: as §1

[6] = Quantitative High-Throughput drug screen in 47 multiple myeloma cell lines against the NCATS MIPE library collection: RPMI8226_ATCC cell viability assay (AID 1919871); note: nearly all actives have a fitted effect of over 30% in size
Method in brief: as §1

[7] = Quantitative High-Throughput drug screen in 47 multiple myeloma cell lines against the NCATS MIPE library collection: KMS11_JCRBsus cell viability assay (AID 1919873); note: nearly all actives have a fitted effect of over 50% in size
Method in brief: as §1

[8] = Quantitative High-Throughput drug screen in 47 multiple myeloma cell lines against the NCATS MIPE library collection: KMS28BM_JCRB cell viability assay (AID 1919874); note: nearly all actives have a fitted effect of over 35% in size
Method in brief: as §1

[9] = qHTS drug screen for cell cycle checkpoint inhibitors in PARPi-resistant BRCA-mutant ovarian cancer cell lines. (AID 1963452; calls by dose curve); conditions: PEO1/OlaR viability, CellTiter-Glo luminescence, 96 h; for Z-AUC: stronger effect = lower value
Method in brief: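 PEO1, PEO4 and PEO1/OlaR ovarian cancer cells, 600 per well, exposed 96 h at 37C to a dilution series. Viability read by CellTiter-Glo luminescence, normalized to DMSO and empty wells; activity summarized as Z-AUC.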

[10] = Quantitative High-Throughput drug screen in 47 multiple myeloma cell lines against the NCATS MIPE library collection: OPM2_DSMZ cell viability assay (AID 1919872); note: nearly all actives have a fitted effect of over 30% in size
Method in brief: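 We plated 500 myeloma cells per well, pinned in MIPE 4.0 compounds, and incubated for 48 hours at 37C. ATP was then quantified with CellTiter-Glo, with DMSO and media-only wells defining 100% and 0%.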

[11] = qHTS for identification of novel therapeutic agents for treatment of microphthalmiaassociated transcription factor (MiT) renal cell carcinoma (RCC) (AID 1963991; calls by dose curve); conditions: CellTiter-Glo, 48 h; for z-score: stronger effect = lower value
Method in brief: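 Curves over 11 concentrations were fitted to CellTiter-Glo luminescence, scaled between empty wells (0%) and DMSO (100%) viability. Cells were UOK109, UOK124 and UOK145 TFE3-fusion RCC lines at 500/well, exposed 48 hours at 37 C.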

[12] = measured here: PEO1 parental Z-AUC
Potency is the fitted concentration of half-maximal effect.

SMILES	Potency [1]	Potency [2]	Potency [3]	Potency [4]	Potency [5]	Potency [6]	Potency [7]	Potency [8]	Z-AUC [9]	Z-AUC [9, 12]	Z-AUC ([9]; measured here: PEO4 Z-AUC)	Potency [10]	Potency [9]	Potency ([11]; TFE3-RCC UOK109 viability, active = Z-AUC below -0.8 in all three lines)	z-score ([11]; TFE3-RCC UOK109 viability, measured here: UOK109 Z-AUC)	z-score ([11]; TFE3-RCC viability, measured here: UOK124 Z-AUC)	z-score ([11]; TFE3-RCC viability, measured here: UOK145 Z-AUC)
COc1cc2c(Oc3ccc(-c4cnc(Nc5ccc(F)cc5)n(C)c4=O)cc3F)ccnc2cc1OCCCN1CCOCC1	7.43 µM (active)	2.64 µM (active)	5.26 µM (active)	14.8 µM (active)	7.43 µM (active)	5.9 µM (active)	935 nM (active)	4.18 µM (active)	-1.38 (inactive)	-0.565	-0.285						
C[C@@H]1CN(CC(=O)Nc2ccc3c(c2)Cc2cccc(-c4cc(=O)cc(N5CCOCC5)o4)c2S3)C[C@H](C)O1	5.9 µM (active)	16.6 µM (active)	6.62 µM (active)	13.2 µM (active)	9.35 µM (active)		16600 nM (active)		0.729 (inactive)	0.761	0.901						
CC(C)(C)c1cnc(CSc2cnc(NC(=O)C3CCNCC3)s2)o1	0.296 µM (active)	0.148 µM (active)	0.187 µM (active)	0.296 µM (active)	0.0833 µM (active)		132 nM (active)	0.148 µM (active)	-0.758 (inactive)	-1.2	-0.895	0.235 µM (active)					
CCN(CC)CCCCNc1ncc2cc(-c3cc(OC)cc(OC)c3)c(NC(=O)NC(C)(C)C)nc2n1	8.33 µM (active)	10.5 µM (active)	16.6 µM (active)	20.9 µM (active)	5.26 µM (active)		23500 nM (active)		-1.19 (inactive)	1.07	0.00955	20.9 µM (active)					
NC(=O)Nc1cc(-c2cccc(F)c2)sc1C(=O)N[C@H]1CCCNC1	0.187 µM (active)	0.166 µM (active)	0.105 µM (active)	0.469 µM (active)	4.69 µM (active)		526 nM (active)	1.87 µM (active)		-1.9	-1.5	2.64 µM (active)	110 nM (active)	935 nM (active)	-1.42	-1.69	-1.85
COc1cc2c(Oc3ccc4[nH]c(C)cc4c3F)ncnc2cc1OCCCN1CCCC1	3.32 µM (active)	4.69 µM (active)	26.4 µM (active)	13.2 µM (active)	2.35 µM (active)		2960 nM (active)	16.6 µM (active)	-0.035 (inactive)	0.995	0.0837						
